Data on eight compounds can be found in ChEMBL document CHEMBL3988442, “University of Dundee, Small-Polar-MMV Screening Library” (2021).

For some of these results: Potency and affinity values are given separately.

Holding throughout (parameters): scale not given: direction of the effect not stated beside the values
In experiment [1] the target is Protein translocase subunit SecA (Escherichia coli (strain K12)) (UniProt P10408). Put plainly: Assay to Identify E. coli SecA ATPase Inhibitors. In kind it is functional. The conditions noted are these: 30 µM.
Experiment [2] deals with T1, Ubiquitin-activating enzyme e1, putative (Leishmania donovani (strain BPK282A1)) (UniProt E9BSI1).
T1 sequence (whole entry): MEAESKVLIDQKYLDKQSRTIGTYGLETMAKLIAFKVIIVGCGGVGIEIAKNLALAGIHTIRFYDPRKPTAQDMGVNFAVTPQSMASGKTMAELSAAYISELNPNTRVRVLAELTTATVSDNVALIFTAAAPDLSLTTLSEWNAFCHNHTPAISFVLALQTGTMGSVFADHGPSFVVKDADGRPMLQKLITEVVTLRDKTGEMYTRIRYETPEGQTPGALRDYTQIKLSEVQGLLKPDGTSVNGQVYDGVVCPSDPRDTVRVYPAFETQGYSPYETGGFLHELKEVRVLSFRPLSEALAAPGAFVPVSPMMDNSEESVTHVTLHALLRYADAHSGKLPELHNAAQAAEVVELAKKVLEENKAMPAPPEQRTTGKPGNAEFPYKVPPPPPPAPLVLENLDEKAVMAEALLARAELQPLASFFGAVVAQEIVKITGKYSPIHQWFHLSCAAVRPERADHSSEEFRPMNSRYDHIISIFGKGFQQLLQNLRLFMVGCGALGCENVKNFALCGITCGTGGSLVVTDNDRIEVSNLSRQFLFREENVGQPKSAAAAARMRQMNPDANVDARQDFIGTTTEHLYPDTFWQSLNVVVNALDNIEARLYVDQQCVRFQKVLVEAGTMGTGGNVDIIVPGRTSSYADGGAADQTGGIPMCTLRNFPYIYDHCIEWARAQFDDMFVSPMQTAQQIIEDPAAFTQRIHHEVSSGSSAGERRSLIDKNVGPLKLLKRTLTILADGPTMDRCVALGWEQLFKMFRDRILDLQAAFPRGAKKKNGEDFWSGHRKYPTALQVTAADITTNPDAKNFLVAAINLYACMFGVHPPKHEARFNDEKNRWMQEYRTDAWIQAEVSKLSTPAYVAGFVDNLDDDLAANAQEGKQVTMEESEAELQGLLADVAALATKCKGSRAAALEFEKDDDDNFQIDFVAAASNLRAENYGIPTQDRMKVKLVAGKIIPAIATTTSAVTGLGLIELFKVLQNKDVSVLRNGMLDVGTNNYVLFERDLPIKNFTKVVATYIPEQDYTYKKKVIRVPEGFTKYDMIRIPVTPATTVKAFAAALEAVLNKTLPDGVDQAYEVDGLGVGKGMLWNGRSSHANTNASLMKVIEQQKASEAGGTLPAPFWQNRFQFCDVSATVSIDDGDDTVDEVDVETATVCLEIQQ
Put plainly: Leishmania donovani Ubiquitin Activating Enzyme (LdE1). The class given is functional. The conditions noted are these: 30 µM.

In experiment [3] the target is AMP-activated protein kinase, AMPK (Homo sapiens) (UniProt P54646+O43741+P54619+Q9UGJ0+Q9Y478+Q13131+Q9UGI9). Put plainly: AMP-dependent Kinase enzyme assay. An in vitro enzyme assay that detects ADP turnover that is directly proportional to AMPK activity. This uses naive AMPK that is activated during the assay with MK-8722. The class given is functional. The conditions noted are these: 30 µM.

In experiment [4] the target is Sialic acid-binding Ig-like lectin 9 (Homo sapiens) (UniProt Q9Y336). Put plainly: Hs-Siglec9 ALPHAscreen SOP 20170721. The conditions noted are these: 10 µM. In general terms: Alpha assays give light when donor and acceptor beads are brought close together.
Experiment [5] relates to Trypanosoma cruzi. Description: Trypanosoma cruzi phosphomannomutase and mannose-1-phosphate guanylyltransferase assay. The settings on record: 10 µM. In kind it is functional.
In experiment [6] the target is T2, Arginase-2, mitochondrial (Homo sapiens) (UniProt P78540).
T2 sequence (whole entry): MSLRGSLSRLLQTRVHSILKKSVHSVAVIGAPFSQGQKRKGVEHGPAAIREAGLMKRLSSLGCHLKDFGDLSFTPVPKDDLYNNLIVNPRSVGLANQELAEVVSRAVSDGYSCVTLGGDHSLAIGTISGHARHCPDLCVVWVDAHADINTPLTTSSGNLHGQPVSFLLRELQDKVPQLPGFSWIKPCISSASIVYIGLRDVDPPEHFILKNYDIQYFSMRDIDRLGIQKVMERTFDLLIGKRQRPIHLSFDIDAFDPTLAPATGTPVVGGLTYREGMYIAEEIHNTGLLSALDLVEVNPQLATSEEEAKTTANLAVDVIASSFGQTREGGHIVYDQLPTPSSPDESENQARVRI
Put plainly: in vitro enzyme assay to detect the production of urea directly proportional to the activity of Arginase II. Note: in the data most compounds retested in dose-response had high values. The class given is functional. The conditions noted are these: 33.3 µM.

The target in experiment [7] is T3, Proteasome subunit beta (Trypanosoma cruzi) (UniProt O96673).
T3 sequence (whole entry): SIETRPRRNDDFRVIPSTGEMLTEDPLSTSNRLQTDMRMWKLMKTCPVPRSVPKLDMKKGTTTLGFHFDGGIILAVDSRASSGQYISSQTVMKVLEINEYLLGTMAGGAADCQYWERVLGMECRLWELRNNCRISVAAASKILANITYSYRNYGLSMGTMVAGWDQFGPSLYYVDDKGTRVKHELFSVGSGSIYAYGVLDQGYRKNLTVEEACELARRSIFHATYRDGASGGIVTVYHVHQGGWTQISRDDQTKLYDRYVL
Put plainly: Trypanosoma cruzi proteasome chymotrypsin-like activity (TcProtChymo) assay. Note: in the data most compounds retested in dose-response had high values. The class given is functional. The settings on record: 9.37 µM.

The species entered for experiment [8] is Homo sapiens. Put plainly: To identify inhibition of the IFN signalling (Jak-Stat) pathway via expression of an eGFP reporter gene under the control of an IFN-stimulated response element (ISRE) containing MxA promoter. In kind it is functional. The settings on record: 30 µM.
Experiment [9] has as its target T4, Tyrosyl-tRNA synthetase, putative (Trypanosoma cruzi (strain CL Brener)) (UniProt Q4DSP6).
T4 sequence (whole entry): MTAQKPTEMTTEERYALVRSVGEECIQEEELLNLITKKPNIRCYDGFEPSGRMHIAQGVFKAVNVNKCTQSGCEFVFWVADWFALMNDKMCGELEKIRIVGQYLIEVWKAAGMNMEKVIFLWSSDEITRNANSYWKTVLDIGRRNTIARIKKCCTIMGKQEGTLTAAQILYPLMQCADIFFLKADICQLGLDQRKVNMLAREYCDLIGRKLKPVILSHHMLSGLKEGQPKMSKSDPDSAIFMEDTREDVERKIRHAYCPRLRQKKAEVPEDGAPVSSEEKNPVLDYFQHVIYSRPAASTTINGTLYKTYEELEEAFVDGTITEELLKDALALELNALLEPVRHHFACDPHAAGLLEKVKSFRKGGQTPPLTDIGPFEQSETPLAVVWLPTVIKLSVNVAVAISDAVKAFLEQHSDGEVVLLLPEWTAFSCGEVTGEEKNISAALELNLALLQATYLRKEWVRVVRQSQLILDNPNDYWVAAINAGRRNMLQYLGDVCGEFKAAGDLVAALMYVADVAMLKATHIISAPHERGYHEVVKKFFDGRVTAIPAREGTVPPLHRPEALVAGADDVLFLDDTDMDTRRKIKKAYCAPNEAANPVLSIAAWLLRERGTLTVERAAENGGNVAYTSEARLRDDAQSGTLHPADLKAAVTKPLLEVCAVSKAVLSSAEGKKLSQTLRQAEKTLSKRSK
Description: Trypanosoma cruzi tyrosyl tRNA synthetase (TcYRS) _High Tyrosine SOP. Note: in the data most compounds retested in dose-response had high values. The class given is functional. The settings on record: 30 µM.

The target in experiment [10] is T4, Tyrosyl-tRNA synthetase, putative (Trypanosoma cruzi (strain CL Brener)). Put plainly: Trypanosoma cruzi tyrosyl tRNA synthetase (TcYRS) SOP. The class given is functional. The settings on record: 30 µM.
The target of experiment [11] is Chromo domain-containing protein 1 (Saccharomyces cerevisiae (strain ATCC 204508 / S288c) (Baker's yeast)) (UniProt P32657). Put plainly: ScCHD-1 Enzyme Inhibition Assay. Note: in the data most compounds retested in dose-response had high values. The settings on record: 30 µM. The class given is functional.
Chromo domain-containing protein 1 (Saccharomyces cerevisiae (strain ATCC 204508 / S288c) (Baker's yeast)), sequence (P32657 whole entry, the tested form may be a part): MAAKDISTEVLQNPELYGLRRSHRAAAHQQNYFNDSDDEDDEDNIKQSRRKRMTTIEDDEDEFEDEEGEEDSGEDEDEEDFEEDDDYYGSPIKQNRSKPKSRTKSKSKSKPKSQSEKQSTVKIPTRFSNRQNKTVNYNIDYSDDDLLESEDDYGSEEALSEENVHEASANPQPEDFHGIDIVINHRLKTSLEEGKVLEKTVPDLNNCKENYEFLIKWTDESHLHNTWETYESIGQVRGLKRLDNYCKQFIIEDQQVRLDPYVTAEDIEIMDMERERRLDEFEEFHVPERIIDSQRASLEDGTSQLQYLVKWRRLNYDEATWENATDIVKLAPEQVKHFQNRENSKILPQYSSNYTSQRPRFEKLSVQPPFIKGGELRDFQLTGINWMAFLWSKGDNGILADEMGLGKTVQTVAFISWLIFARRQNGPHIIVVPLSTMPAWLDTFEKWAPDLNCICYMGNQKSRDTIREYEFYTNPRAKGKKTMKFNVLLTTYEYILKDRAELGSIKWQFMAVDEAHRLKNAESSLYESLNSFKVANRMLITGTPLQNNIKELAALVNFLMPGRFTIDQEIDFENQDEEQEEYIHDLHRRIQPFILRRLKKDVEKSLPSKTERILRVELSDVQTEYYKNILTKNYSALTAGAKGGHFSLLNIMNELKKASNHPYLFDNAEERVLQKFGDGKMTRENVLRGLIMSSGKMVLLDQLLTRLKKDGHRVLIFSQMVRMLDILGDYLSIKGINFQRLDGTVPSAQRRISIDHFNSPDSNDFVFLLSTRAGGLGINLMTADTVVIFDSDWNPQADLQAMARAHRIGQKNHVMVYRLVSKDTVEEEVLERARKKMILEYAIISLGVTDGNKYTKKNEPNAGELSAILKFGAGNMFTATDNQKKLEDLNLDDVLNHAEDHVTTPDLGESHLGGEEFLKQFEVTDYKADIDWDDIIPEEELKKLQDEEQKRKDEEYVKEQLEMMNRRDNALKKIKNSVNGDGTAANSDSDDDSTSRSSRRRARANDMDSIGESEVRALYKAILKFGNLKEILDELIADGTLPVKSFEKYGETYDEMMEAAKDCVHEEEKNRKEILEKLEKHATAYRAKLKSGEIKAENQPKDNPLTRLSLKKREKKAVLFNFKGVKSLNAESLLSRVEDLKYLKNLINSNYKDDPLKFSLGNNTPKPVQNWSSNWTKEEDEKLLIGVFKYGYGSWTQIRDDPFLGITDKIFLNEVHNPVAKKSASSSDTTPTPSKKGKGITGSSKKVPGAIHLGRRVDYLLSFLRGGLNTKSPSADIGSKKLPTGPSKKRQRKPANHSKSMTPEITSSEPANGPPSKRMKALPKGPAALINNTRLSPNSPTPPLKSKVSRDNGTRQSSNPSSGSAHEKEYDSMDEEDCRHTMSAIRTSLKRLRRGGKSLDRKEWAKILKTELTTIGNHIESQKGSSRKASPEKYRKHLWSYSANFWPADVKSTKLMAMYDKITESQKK

Sialic acid-binding Ig-like lectin 9 (Homo sapiens), sequence (Q9Y336 whole entry): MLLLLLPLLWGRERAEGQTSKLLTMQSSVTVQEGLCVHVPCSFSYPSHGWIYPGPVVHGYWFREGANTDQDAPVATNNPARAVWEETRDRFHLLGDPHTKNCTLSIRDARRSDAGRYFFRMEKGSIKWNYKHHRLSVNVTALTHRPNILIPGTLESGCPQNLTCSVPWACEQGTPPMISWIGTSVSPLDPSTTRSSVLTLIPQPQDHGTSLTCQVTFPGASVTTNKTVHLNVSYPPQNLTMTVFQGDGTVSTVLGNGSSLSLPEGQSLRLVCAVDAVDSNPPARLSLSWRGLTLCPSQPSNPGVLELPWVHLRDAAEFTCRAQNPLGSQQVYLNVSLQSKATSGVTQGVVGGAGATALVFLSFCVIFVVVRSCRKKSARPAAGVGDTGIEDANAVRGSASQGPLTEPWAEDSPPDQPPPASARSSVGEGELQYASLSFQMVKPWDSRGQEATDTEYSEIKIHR
Protein translocase subunit SecA (Escherichia coli (strain K12)), sequence (P10408 whole entry): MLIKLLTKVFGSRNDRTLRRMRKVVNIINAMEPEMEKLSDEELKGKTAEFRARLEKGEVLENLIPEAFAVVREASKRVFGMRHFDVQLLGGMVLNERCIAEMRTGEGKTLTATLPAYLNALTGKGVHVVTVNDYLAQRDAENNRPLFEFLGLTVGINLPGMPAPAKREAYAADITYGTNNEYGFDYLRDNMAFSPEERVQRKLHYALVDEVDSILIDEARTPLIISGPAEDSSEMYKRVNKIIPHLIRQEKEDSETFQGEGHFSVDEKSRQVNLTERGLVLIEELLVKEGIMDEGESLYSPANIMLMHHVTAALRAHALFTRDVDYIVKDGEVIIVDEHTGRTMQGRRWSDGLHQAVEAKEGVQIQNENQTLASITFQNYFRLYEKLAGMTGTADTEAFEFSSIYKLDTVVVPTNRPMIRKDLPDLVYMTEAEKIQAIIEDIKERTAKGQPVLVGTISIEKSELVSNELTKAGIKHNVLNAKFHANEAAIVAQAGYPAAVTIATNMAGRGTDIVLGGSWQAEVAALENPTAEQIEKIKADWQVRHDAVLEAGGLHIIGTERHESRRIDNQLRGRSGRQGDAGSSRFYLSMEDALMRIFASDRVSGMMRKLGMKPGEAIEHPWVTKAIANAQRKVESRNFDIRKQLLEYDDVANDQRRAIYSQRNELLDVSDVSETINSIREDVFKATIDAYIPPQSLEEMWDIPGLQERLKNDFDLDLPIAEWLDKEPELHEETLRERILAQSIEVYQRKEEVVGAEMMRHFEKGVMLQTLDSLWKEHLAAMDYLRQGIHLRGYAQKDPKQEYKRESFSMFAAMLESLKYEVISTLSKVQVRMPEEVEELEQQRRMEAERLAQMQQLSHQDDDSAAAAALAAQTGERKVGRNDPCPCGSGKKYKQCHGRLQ

As to `O=C(C1SCCc2sccc21)N1CCN(CCO)CC1` (stereo not drawn), the Percent Effect in experiment [1] was -6.92%; in [2] it was 16.2%; in [3], -1.14%; in experiment [4], 33.4%; in experiment [5], 2.34%; in experiment [6], 22.5%. Moreover, the Percent Effect in experiment [7] was 17.7%; in experiment [8] it was 11.7%; in experiment [9], -3.96%; in [10], 15.8%; in experiment [11] it was -3.8%.
`CCc1nc(CN2CCCC(N(C)Cc3cnn(C)c3)C2)no1` (stereo not drawn): the Percent Effect is -1.5% in [1]; 8.22% in [2]; -0.902% in [3]; 3.69% in experiment [4]; 2.74% in experiment [5]; 5.91% in [6]. Further, the Percent Effect in [7] is 9.23%; in experiment [8], -2.09%; in experiment [9] it was 1.07%; in experiment [10] it was 2.5%; in [11], -3.19%.
With `CN1CCN(Cc2ccccc2CNC(=O)c2ccc(Br)cc2F)CC1`, the Percent Effect in experiment [1] was -2.05%; in [2], 5.41%; in [3], -1.3%; in experiment [4], 7.25%; in experiment [5], -1.86%; in experiment [6] it was 3.72%. For the same compound, the Percent Effect in [7] is 3.35%; in experiment [8] it was 9.27%; in experiment [9], 5.38%; in [10] it was 11.1%; in experiment [11], -4.37%.
For the compound `CCOc1ccccc1-c1noc(CN2CC(n3cccn3)C2)n1`, the Percent Effect was -1.57% in experiment [1]; 2.6% in experiment [2]; 2.37% in experiment [3]; -3.32% in experiment [4]; 8.13% in [5]; -3.16% in experiment [6]. Further, the Percent Effect in experiment [7] is 2.99%; in experiment [8] it was 4.34%; in experiment [9], 0.952%; in [10], 7.06%; in [11], -6.41%.
With `CN(C)CC1CSCCCN1C(=O)c1ccc(=O)[nH]c1` (stereo not drawn), the Percent Effect in experiment [1] was -6.61%; in experiment [2] it was 2.6%; in [3] it was 6.1%; in experiment [4], 5.73%; in experiment [5] it was -5.82%; in experiment [6], 0.645%. Also, the Percent Effect in experiment [7] is 7.66%; in experiment [8], 0.342%; in [9], -1.06%; in experiment [10], 3.85%; in experiment [11], -3.68%.
Regarding `COc1cccc(CN2CCC(c3nccn3C(C)C)CC2)c1`, the Percent Effect in experiment [1] was -3.84%; in [2] it was 15.6%; in experiment [3], 0.593%; in experiment [4], 14.9%; in [5] it was 4.23%; in experiment [6], -5.52%. The Percent Effect was 11.5% in experiment [7]; -3.74% in [8]; 7.53% in experiment [9]; 21% in experiment [10]; -7.09% in experiment [11].
Consider `NC(=O)C1CN(C(=O)Nc2ccccc2SC(F)(F)F)CCO1` (stereo not drawn), for which the Percent Effect in experiment [1] was -2.59%; in experiment [2], 10.8%; in experiment [3] it was -2.48%; in [4] it was 12.1%; in [5], 7.15%; in experiment [6] it was -1.29%. Besides, the Percent Effect in experiment [7] is 4.31%; in experiment [8], 9.57%; in experiment [9] it was 5.94%; in experiment [10] it was 18.3%; in experiment [11], -7.87%.
Take `Cc1ncccc1Oc1nccnc1C1CCN(C(C)C)CC1`: the Percent Effect in experiment [1] is -6.52%; in experiment [2] it was 6.76%; in experiment [3] it was 1.33%; in [4], 5.77%; in [5], 0.593%; in [6] it was -2.09%. Also, the Percent Effect in [7] is 2.65%; in experiment [8], -0.668%; in experiment [9], -31.2%; in [10], 9.09%; in [11], -19.2%.
